Potency and outcome data for 8 compounds are collected here from PubChem BioAssay (Tox21).

A number with no mark means an inactive call. Inconclusive results are not listed. Calls of active or inactive are those of the source. Unless noted, calls follow the shape of the dose curve; as a rule, active = well fitted curve in the direction sought with a large enough effect in the repeat runs; inconclusive = weak or mixed curves; inactive = no such curve, though single readings can be large; an effect the other way counts as inactive or inconclusive.

Assay [1] in a line: qHTS assay to identify small molecule antagonists of the estrogen receptor beta (ER-beta) signaling pathway - cell viability counter screen (AID 1259382). Also: nearly all actives have a fitted effect of over 55% in size. Also: potency is read from the fitted curve at half-maximal effect. An outline of the steps: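 CellTiter-Glo ATP luminescence measured after the LiveBLAzer read in the same wells; ER-beta-UAS-bla HEK293T cells, 16 hr compound treatment with 1nM 17-beta-estradiol agonist at 37C, 5% CO2.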
For assay [2], the target named is Estrogen receptor (Homo sapiens) (UniProt P03372). The experiment in a line: qHTS assay to identify small molecule agonists of the estrogen receptor alpha (ER-alpha) signaling pathway in the presence of an antagonist (AID 1259383; calls by dose curve; also: top concentration of the series differs between compounds; nearly all actives have a fitted effect of over 15% in size). An outline of the steps:
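Luminescent ERE-luciferase reporter, VM7Luc4E2 cells (endogenous ER-alpha); 10.0nM ICI-182,780 final; 15-point compound titration; 22hr at 37C; ONE-Glo, 30min RT.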
In general terms: In qHTS, concentration-response curves come from the screen itself.

Assay [3] is described as follows: qHTS assay to identify small molecule agonists of the estrogen receptor alpha (ER-alpha) signaling pathway in the presence of an antagonist - cell viability counter screen (AID 1259386).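 Also: cells exposed to compounds for 22 h at 37 °C before the viability read; nearly all actives have a fitted effect of over 30% in size.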 Also: potency is read from the fitted curve at half-maximal effect. An outline of the steps: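 Using estrogen-depleted VM7Luc4E2 cells, the 15-concentration compound series was applied together with 10.0nM ICI-182,780 and incubated 22hr at 37C/5% CO2. Cell viability was then scored by CellTiter-Fluor.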

Assay [4] in a line: qHTS assay to identify small molecule antagonists of the TGF-beta/Smad signaling pathway - cell viability counter screen (AID 1346824). Also: nearly all actives have a fitted effect of over 50% in size. The gist of the method: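 SBE-bla HEK 293T cells, incubated overnight, then compound plus 0.25 ng/mL TGF-beta1 (stock added) for 5 hr at 37 C. Viability was read in the same wells by CellTiter-Glo luminescence after 30 min at room temperature.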

Assay [5] is described as follows: qHTS assay to identify small molecule agonists of the TGF-beta/Smad signaling pathway - cell viability counter screen (AID 1346829). Also: top concentration of the series differs between compounds; nearly all actives have a fitted effect of over 45% in size. An outline of the steps: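 Luminescence from CellTiter-Glo, read after a 30 min room-temperature incubation, gives cell viability of SBE-bla HEK 293T cells treated 5 hr with compounds at 37 C.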
A short description of assay [6]: qHTS assay to identify small molecule agonists of the TGF-beta/Smad signaling pathway (AID 1346859; active = well fitted activation curve with a large enough effect in the signal ratio in the repeat runs, not every such curve was filed as active; the % refers to the signal ratio; also: series mostly up to about 77 µM). An outline of the steps:
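Fluorescence (ex 405 nm; em 460 and 530 nm) was read 2 h after LiveBLAzer FRET substrate at RT. The preceding compound treatment of overnight-plated SBE-bla HEK293T cells lasted 5 h at 37 C.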

The target of assay [7] is Thyrotropin-releasing hormone receptor (Homo sapiens) (UniProt P34981). The assay can be described thus: qHTS assay to identify small molecule agonists of the thyrotropin-releasing hormone receptor (TRHR) signaling pathway (AID 1346891; calls by dose curve; also: potency is read from the fitted curve at half-maximal effect; as to activation: series mostly up to about 58 µM). An outline of the steps: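 Agonist-mode intracellular calcium readout: kinetic fluorescence over 3 min at 1 s intervals after compound addition to TRHR-HEK293 cells (18 h seeded, 2 h dye-loaded at 37 C). Fifteen concentrations, triplicates.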
Sequence of Thyrotropin-releasing hormone receptor (Homo sapiens) (P34981 whole entry, looked up): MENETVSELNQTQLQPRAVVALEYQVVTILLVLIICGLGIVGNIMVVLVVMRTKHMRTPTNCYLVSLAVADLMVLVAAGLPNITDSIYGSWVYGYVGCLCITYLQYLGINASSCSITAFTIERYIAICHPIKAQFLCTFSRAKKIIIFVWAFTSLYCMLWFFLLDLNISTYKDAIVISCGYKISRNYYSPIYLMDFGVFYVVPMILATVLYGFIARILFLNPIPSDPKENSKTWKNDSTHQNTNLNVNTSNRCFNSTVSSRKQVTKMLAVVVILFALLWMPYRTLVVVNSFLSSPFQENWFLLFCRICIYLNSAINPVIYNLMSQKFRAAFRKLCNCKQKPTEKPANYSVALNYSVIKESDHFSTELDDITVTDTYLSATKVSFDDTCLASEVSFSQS

The nature of assay [8]: Caspase-3/7 induction in HepG2 cells by small molecules, qHTS assay (AID 1346978). Also: nearly all actives have a fitted effect of over 15% in size. An outline of the steps:
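Wild-type HepG2 cells, 2,000/well, settled 5 hr at 37 C and 5% CO2, then compound-treated for 17 hr; caspase-3/7 activity read by luminescent Caspase-Glo 3/7 after 30 min at room temperature.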

Assay [9] can be described thus: Caspase-3/7 induction in CHO-K1 cells by small molecules, qHTS cell viability counter screen (AID 1346979). Also: nearly all actives have a fitted effect of over 35% in size. Also: potency is read from the fitted curve at half-maximal effect. The gist of the method: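 Cytotoxicity counter screen: CellTiter-Fluor added to compound-treated wild-type CHO-K1 cells at 16 h (37C, 5% CO2), fluorescence measured 1 h later; same wells as caspase-3/7 measurement.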
Assay [10] in a line: Caspase-3/7 induction in CHO-K1 cells by small molecules, qHTS assay (AID 1346980). Also: nearly all actives have a fitted effect of over 15% in size. The gist of the method: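 Wild-type CHO-K1 cells exposed to compounds for 17hr at 37 C, 5% CO2. Caspase-3/7 activity then measured by Caspase-Glo 3/7 luminescence after 30min at room temperature.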
Assay [11] in a line: Caspase-3/7 induction in HepG2 cells by small molecules, qHTS cell viability counter screen (AID 1346981). Also: nearly all actives have a fitted effect of over 30% in size. Also: potency is read from the fitted curve at half-maximal effect. An outline of the steps:
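After a 5-hr attachment period at 37 C and 5% CO2, wild-type HepG2 cells received compounds in DMSO. Sixteen hours later CellTiter-Fluor was dispensed and the fluorescent signal quantified after a further hour.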

Assay [12] can be described thus: qHTS assay to identify small molecule agonists or antagonists of the thyroid stimulating hormone receptor (TSHR) signaling pathway - wild type cell line counter screen (AID 1259384; calls by dose curve). An outline of the steps: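 Wild-type Hek293 cells, 800/well, 18 h at 37C, then compound with Ro20-1724 for 30 min RT. cAMP by HTRF (cAMP-d2/anti-cAMP cryptate), 1 h RT, fluorescence read. 15 concentrations, triplicates.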

The target of assay [13] is Thyrotropin receptor (Homo sapiens) (UniProt P16473). The assay can be described thus: qHTS assay to identify small molecule antagonists of the thyroid stimulating hormone receptor (TSHR) signaling pathway (AID 1259385; calls by dose curve; also: nearly all actives have a fitted effect of over 20% in size; also: potency is read from the fitted curve at half-maximal effect). The gist of the method:
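TSHR-HEK293 cells (800/well) plated 18 h, then compounds with Ro20-1724 and TSH at 1.5 ng/mL final, 30 min at room temperature. cAMP quantified by HTRF (cAMP-d2/anti-cAMP-cryptate, 1 h); 15 concentrations in triplicate.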

Assay [14] has as its target Progesterone receptor (Homo sapiens) (UniProt P06401). The assay can be described thus: qHTS assay to identify small molecule agonists of the progesterone receptor (PR) signaling pathway (AID 1346784; calls by dose curve; also: nearly all actives have a fitted effect of over 30% in size). An outline of the steps: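 Agonist qHTS: compounds pinned onto 3,000 PR-UAS-bla HEK 293T cells per well in charcoal-stripped serum medium, 16hr at 37C, then beta-lactamase activity measured by LiveBLAzer FRET fluorescence after 2 hours at room temperature.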

For assay [15] the target is unchanged. The experiment in a line: qHTS assay to identify small molecule antagonists of the progesterone receptor (PR) signaling pathway (AID 1346795; active = well fitted inhibition curve with a large enough effect in the signal ratio in the repeat runs, not every such curve was filed as active; the % refers to the signal ratio; also: potency is read from the fitted curve at half-maximal effect). An outline of the steps:
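Antagonist mode with agonist R5020 at 1 nM final and 16 hr incubation at 37C. Reporter was beta-lactamase driven by UAS in HEK293T (PR-UAS-bla), 2% charcoal-stripped serum; signal from LiveBLAzer FRET substrate, 2 hr at room temperature.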

Assay [16] in a line: qHTS assay to identify small molecule antagonists of the progesterone receptor (PR) signaling pathway - cell viability counter screen (AID 1346798). Also: nearly all actives have a fitted effect of over 50% in size. Also: potency is read from the fitted curve at half-maximal effect. The gist of the method:
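Cytotoxicity read as CellTiter-Glo luminescence (30 min, room temperature) in the same wells as the beta-lactamase readout. HEK293T PR-UAS-bla cells in charcoal-stripped 2% FBS received compound and R5020, then 16 h at 37C, 5% CO2.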

The nature of assay [17]: qHTS assay to identify small molecule agonists of the progesterone receptor (PR) signaling pathway - cell viability counter screen (AID 1346799; calls by dose curve; also: nearly all actives have a fitted effect of over 45% in size; also: potency is read from the fitted curve at half-maximal effect). An outline of the steps:
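Cytotoxicity measured by CellTiter-Glo luminescence (30 min, RT) in the same wells as the PR beta-lactamase agonist read. Those HEK293T cells had 16 h compound treatment at 37 C in 2% charcoal-stripped FBS medium.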

Assay [18] in a line: Human pregnane X receptor (PXR) small molecule agonists, qHTS cell viability counter screen (AID 1346977). Also: nearly all actives have a fitted effect of over 50% in size. An outline of the steps: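 Same-well viability read: CellTiter-Fluor added after 23 hr compound exposure, fluorescence measured 1 hr later. Cells were PXR-Luc HepG2 seeded at 2,000/well in 5% charcoal-stripped FBS medium, rested 5 hr before dosing at 37 C.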
Assay [19] concerns the target Nuclear receptor subfamily 1 group I member 2 (Homo sapiens) (UniProt O75469). The experiment in a line: Human pregnane X receptor (PXR) small molecule agonists, qHTS assay (AID 1346982). Also: nearly all actives have a fitted effect of over 35% in size. Also: potency is read from the fitted curve at half-maximal effect. An outline of the steps: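 Tox21 qHTS; PXR-Luc HepG2; compounds pinned from DMSO; 24 hr, 37 C; ONE-Glo luciferase detection, 30 min room temperature.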
For assay [20], the target named is Thyrotropin-releasing hormone receptor (Homo sapiens) (UniProt P34981). The assay can be described thus: qHTS assay to identify small molecule antagonists of the thyrotropin-releasing hormone receptor (TRHR) signaling pathway (AID 1346877; active = well fitted inhibition curve with a large enough effect in the repeat runs, not every such curve was filed as active; also: series mostly up to about 51 µM). An outline of the steps:
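Calcium signal in dye-loaded TRHR/HEK293 cells; compounds added 5 min before TRH (1 nM final); fluorescence monitored 3 min at 1 s steps.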

Sequence of Progesterone receptor (Homo sapiens) (P06401 whole entry, looked up): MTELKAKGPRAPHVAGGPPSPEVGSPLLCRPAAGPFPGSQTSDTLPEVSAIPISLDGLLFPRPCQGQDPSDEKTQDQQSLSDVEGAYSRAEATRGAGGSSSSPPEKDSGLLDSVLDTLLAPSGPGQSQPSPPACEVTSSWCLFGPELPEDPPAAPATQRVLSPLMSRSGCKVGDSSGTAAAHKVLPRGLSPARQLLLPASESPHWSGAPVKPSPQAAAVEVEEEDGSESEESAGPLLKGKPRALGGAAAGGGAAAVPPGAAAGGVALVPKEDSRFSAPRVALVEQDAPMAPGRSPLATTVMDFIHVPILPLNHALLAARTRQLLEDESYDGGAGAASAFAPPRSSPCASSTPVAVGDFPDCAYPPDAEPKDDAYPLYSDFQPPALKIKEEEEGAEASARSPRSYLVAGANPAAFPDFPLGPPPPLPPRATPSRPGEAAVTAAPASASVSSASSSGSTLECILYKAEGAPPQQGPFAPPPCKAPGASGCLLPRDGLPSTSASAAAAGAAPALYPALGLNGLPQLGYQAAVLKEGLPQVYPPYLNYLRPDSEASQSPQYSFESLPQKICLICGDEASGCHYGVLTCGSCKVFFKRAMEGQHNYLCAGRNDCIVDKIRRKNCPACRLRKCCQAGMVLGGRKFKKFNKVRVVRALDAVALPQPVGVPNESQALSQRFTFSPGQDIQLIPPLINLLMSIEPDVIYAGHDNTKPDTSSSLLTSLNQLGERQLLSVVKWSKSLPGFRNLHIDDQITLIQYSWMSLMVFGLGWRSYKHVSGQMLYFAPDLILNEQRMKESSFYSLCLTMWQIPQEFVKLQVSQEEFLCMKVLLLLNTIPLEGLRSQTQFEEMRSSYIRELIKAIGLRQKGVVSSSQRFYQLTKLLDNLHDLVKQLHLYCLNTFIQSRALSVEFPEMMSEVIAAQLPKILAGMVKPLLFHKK
Sequence of Nuclear receptor subfamily 1 group I member 2 (Homo sapiens) (O75469 whole entry, looked up): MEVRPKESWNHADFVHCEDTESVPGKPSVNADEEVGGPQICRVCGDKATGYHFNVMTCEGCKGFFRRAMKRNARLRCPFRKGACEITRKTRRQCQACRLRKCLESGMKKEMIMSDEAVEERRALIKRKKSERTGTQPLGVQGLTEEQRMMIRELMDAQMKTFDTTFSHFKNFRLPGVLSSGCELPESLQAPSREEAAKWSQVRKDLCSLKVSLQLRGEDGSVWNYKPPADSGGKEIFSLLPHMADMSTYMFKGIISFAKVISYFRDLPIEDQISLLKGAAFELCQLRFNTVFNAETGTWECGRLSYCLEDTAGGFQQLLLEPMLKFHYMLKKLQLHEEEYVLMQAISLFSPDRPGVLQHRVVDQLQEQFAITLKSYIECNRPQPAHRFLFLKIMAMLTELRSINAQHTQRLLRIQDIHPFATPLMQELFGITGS
Sequence of Estrogen receptor (Homo sapiens) (P03372 whole entry, looked up): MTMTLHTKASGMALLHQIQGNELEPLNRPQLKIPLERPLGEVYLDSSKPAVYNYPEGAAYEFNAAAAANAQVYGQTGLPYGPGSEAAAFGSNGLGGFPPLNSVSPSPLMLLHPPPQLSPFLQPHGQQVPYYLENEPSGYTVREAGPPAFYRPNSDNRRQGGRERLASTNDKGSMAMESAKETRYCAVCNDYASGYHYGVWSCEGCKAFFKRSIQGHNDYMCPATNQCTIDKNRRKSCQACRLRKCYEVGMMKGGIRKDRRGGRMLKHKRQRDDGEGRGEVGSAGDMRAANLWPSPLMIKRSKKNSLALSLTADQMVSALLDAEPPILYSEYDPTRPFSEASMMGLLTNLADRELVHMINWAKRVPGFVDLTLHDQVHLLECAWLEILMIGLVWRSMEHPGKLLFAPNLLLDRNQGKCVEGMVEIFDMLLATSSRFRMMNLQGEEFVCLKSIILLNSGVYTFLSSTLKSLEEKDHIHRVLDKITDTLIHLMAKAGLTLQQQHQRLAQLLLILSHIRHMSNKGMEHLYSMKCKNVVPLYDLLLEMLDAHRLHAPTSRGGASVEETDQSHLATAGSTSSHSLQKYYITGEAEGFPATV
Sequence of Thyrotropin receptor (Homo sapiens) (P16473 whole entry, looked up): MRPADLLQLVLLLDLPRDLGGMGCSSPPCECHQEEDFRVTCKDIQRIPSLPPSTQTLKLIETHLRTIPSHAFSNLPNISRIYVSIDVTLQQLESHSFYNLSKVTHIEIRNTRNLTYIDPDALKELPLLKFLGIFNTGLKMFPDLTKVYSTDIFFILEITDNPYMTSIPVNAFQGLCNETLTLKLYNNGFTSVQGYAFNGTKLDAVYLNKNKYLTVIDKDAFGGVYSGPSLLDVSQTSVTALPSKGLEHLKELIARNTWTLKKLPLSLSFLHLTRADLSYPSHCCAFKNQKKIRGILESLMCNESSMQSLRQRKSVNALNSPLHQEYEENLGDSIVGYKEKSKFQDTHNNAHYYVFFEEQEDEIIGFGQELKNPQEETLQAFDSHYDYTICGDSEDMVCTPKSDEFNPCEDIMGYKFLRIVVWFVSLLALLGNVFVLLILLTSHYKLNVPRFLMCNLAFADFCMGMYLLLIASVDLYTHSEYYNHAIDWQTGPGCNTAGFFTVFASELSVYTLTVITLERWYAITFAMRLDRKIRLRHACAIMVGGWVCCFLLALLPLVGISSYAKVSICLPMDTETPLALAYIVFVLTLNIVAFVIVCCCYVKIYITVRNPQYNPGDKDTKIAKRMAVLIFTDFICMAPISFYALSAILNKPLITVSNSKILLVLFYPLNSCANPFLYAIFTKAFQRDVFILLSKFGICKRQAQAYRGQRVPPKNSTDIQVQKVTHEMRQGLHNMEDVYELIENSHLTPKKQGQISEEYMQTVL

With `CCSCC`, the Potency result in [1], in assay [2], in [3], in assay [4], in assay [5] and in [7] was “inactive” in each case. The Potency result in assay [8], in assay [9], in assay [10] and in assay [11] was “inactive” throughout. The compound was called inactive in [6].

On to `CC(Cc1ccc(O)c(O)c1)C(C)Cc1ccc(O)c(O)c1` (stereo not given), for which the Potency result in assay [2], in [12], in [13], in [3], in assay [16] and in assay [17] was “inactive” in each case. Also, the Potency result in [4], in assay [5], in assay [18], in assay [8] and in [10] was “inactive” each time. In addition, the call in assay [14] and in assay [6] was inactive. Besides, the Potency in [15] was 61.1 µM (active); in assay [9], 54.5 µM (active); in [19], 21.7 µM (active).

On to `NCc1ccco1`, for which the Potency entry in assay [1], in assay [12], in [13], in [3], in [15] and in assay [16] was “inactive” each time. For the same compound, the Potency entry in [17], in assay [4], in [5], in assay [18], in [8] and in assay [9] was “inactive” each time. The Potency entry in assay [10], in assay [11] and in assay [19] was “inactive” each time. For the same compound, the compound was classed as inactive in [14] and in [6].

As for `C=Cc1ccncc1`, the Potency entry in [1], in [12], in assay [13], in assay [3], in assay [15] and in assay [16] was “inactive” throughout. For the same compound, the Potency result in [17], in [4], in [5], in assay [20], in assay [7] and in [18] was “inactive” throughout. Besides, the Potency entry in assay [8], in assay [9], in [10], in assay [11] and in assay [19] was “inactive” throughout. In addition, the outcome in assay [14] and in assay [6] was inactive.

Regarding `O=C1OC2(c3ccccc31)c1ccc(O)c(Br)c1Oc1c2ccc(O)c1Br`, the Potency result in assay [1], in assay [16], in [4], in assay [5], in assay [18] and in assay [8] was “inactive” in each case. The Potency entry in assay [10] was “inactive”. The Potency in assay [13] was 48.6 µM (active); in assay [3], 30.6 µM (active); in assay [7] it was 3.89 µM (active); in assay [9], 27.3 µM (active); in assay [11], 27.3 µM (active).

Turning to `COC(=O)c1ccc([N+](=O)[O-])cc1`, the Potency result in assay [1], in assay [12], in [13], in assay [3], in assay [16] and in [17] was “inactive” each time. For the same compound, the Potency result in assay [4], in assay [5], in assay [20], in [7], in [18] and in assay [8] was “inactive” throughout. In addition, the Potency entry in [9], in [10] and in [19] was “inactive” throughout. In addition, in assay [6], the compound was classed as inactive.

Regarding `NCc1cccc(C2CCN(C(=O)c3ccc(C#Cc4ccccc4F)o3)CC2)c1`, the Potency was 61.1 µM (active) in assay [1], 68.6 µM (active) in assay [15], 48.6 µM (active) in assay [16] and 61.1 µM (active) in assay [17]. Besides, the Potency entry in [2], in [20] and in assay [19] was “inactive” in each case. Besides, in assay [6], the compound was classed as inactive.

As to `Cc1ccc(Cl)c(N)c1Cl`, the Potency entry in [1], in assay [12], in [13], in assay [3], in [4] and in assay [5] was “inactive” throughout. The Potency result in assay [8], in assay [9], in assay [10] and in assay [11] was “inactive” each time. Further, the result in assay [6] was inactive.
